This is an account of results in PubChem BioAssay.

For some assays here: Potency and affinity values are given separately. Active and inactive are the calls of the source.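 How the source made its calls, unless noted: active means fluorescence ratio normalized to control raised more than 50% in primary screen plus both repeat runs; inactive means the rest.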

As a reminder, the inhibition is the drop in the measured response relative to a control, in per cent.

The test system of test [1] is TRPC4 beta (transient receptor potential cation channel C4), mouse. The test is described as follows: TRPC4 cation channel opening, retest – cell-based, Fluo4 calcium, HEK293 TRPC4beta/mu-opioid, duplicates, 10 µM, confirmation (AID 2426). The settings on record: Fluo4 calcium fluorescence, at 10 µM; active compounds read high.
In test [2] the test system is transient receptor potential cation channel C4 beta (TRPC4), mouse. The test is described as follows: TRPC4 cation channel opening, second retest – cell-based, second round, Fluo4, HEK293 TRPC4beta/mu-opioid, 1 µM, confirmation (AID 2461;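 active means primary screen active and over 50% activation in each of two duplicate runs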). The settings on record: Fluo4 calcium fluorescence, at 1 µM; active compounds read high.
Test [3] concerns TRPC4 (transient receptor potential cation channel C4 beta), mouse. The test is described as follows: potentiation of DAMGO EC20 TRPC4 response – cell-based, second round, Fluo-4, HEK293 TRPC4beta/mu-opioid, 1 µM, confirmation (AID 2554;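 active means primary screen hit whose fluorescence ratio, in both repeats, exceeds the weak agonist control mean by 3 SD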). The conditions noted are these: DAMGO EC20, Fluo-4 calcium flux, at 1 µM; active compounds read high. A general note: Calcium flux is commonly read through the fluorescence of an indicator in the cells.

Test [4] concerns TRPC4 beta (transient receptor potential cation channel C4), mouse. The test is described as follows: potentiation of DAMGO EC20 TRPC4 response – cell-based, Fluo-4, HEK293 TRPC4beta/mu-opioid, confirmation (AID 2555;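 active means primary screen hit whose calcium fluorescence ratio, in both repeats, exceeds the weak agonist control mean by 3 SD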). The settings on record: DAMGO EC20, Fluo-4 calcium flux, at 10 µM; active compounds read high.
The target in test [5] is Short transient receptor potential channel 4 (Mus musculus) (UniProt Q9QUQ5). The test is described as follows: blockers of DAMGO-evoked TRPC4 calcium flux – cell-based, Fluo4, HEK293 TRPC4beta/mu-opioid, confirmation (AID 2636;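 active means calcium signal cut by more than 3 SD below the full-agonist control yet still positive, in both repeats and the earlier primary screen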). The conditions noted are these: at 10 µM; active compounds read high.
Chain of Short transient receptor potential channel 4 (Mus musculus) (Q9QUQ5 whole entry, looked up): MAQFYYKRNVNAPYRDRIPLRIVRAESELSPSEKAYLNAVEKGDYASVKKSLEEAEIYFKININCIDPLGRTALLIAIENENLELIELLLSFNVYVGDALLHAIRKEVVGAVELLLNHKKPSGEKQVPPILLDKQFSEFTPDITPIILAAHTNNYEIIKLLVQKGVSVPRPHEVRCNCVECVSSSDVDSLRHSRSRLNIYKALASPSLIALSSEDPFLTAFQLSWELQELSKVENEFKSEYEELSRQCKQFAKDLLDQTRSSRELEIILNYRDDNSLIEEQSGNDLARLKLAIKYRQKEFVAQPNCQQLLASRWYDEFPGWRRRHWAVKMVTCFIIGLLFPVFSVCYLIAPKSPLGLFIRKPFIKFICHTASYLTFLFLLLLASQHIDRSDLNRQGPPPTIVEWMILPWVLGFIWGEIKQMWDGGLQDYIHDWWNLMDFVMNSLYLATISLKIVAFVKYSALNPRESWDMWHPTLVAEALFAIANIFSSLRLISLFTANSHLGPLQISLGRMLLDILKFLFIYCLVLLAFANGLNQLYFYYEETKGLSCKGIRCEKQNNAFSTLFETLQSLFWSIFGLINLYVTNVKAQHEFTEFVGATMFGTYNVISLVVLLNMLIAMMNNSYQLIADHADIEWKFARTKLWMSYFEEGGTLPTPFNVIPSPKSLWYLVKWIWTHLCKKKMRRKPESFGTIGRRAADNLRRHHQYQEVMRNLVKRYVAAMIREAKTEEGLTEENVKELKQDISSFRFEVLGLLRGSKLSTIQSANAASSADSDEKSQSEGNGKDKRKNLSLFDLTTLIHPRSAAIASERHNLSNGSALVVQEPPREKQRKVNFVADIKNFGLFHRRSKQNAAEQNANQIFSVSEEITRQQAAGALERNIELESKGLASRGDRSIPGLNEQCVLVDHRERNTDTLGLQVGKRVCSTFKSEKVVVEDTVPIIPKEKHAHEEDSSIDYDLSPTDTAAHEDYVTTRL
Test [6] has the same target. The test is described as follows: blockers of DAMGO-evoked TRPC4 calcium flux – cell-based, second round, Fluo4, HEK293 TRPC4beta/mu-opioid, 1 µM, confirmation (AID 2637;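 active means calcium signal ratio cut to more than 3 SD under the fully stimulated control mean yet still positive, in both repeats and the primary screen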;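 on inhibition: percent of integrated ratio relative to wells lacking test compound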). The settings on record: at 1 µM; active compounds read high.
For test [7] the target is unchanged. The test is described as follows: calcium entry via TRPC4 opening agents – cell-based, HEK293 TRPC4/mu-opioid, Fluo-4 calcium, dose response (AID 434937;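 active means primary screen activator hit with a dose response curve and TRPC4 channel activation at any tested dose; inactive means no activation, no dose response, or not a primary hit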).
Test [8] has the same target. The test is described as follows: potentiation of DAMGO-evoked TRPC4 calcium signal – cell-based, HEK293 TRPC4/mu-opioid, Fluo-4 calcium, EC20 DAMGO, dose response (AID 434941;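 active means earlier screen potentiator hit that boosts the TRPC4 ion channel at some dose, with a dose response; inactive means no potentiation, no dose response, or not a prior hit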;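 further: calcium entry triggered by an EC20 dose of DAMGO at the co-expressed mu-opioid receptor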).
For test [9], the target named is Short transient receptor potential channel 6 (Mus musculus) (UniProt Q61143). The test is described as follows: TRPC6 blockade by TRPC4 inhibitor hits – cell-based, HEK293, membrane potential dye, duplicate, selectivity assay for TRPC4 inhibitor project, confirmation (AID 434948;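 active means active in primary screen and both duplicates, each dropping signal beyond three positive-control SD with fluorescence still positive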). The settings on record: HEK293 TRPC6, membrane potential dye fluorescence, at 10 µM, stimulated with maximal-effect acetylcholine; active compounds read high.
Chain of Short transient receptor potential channel 6 (Mus musculus) (Q61143 whole entry, looked up): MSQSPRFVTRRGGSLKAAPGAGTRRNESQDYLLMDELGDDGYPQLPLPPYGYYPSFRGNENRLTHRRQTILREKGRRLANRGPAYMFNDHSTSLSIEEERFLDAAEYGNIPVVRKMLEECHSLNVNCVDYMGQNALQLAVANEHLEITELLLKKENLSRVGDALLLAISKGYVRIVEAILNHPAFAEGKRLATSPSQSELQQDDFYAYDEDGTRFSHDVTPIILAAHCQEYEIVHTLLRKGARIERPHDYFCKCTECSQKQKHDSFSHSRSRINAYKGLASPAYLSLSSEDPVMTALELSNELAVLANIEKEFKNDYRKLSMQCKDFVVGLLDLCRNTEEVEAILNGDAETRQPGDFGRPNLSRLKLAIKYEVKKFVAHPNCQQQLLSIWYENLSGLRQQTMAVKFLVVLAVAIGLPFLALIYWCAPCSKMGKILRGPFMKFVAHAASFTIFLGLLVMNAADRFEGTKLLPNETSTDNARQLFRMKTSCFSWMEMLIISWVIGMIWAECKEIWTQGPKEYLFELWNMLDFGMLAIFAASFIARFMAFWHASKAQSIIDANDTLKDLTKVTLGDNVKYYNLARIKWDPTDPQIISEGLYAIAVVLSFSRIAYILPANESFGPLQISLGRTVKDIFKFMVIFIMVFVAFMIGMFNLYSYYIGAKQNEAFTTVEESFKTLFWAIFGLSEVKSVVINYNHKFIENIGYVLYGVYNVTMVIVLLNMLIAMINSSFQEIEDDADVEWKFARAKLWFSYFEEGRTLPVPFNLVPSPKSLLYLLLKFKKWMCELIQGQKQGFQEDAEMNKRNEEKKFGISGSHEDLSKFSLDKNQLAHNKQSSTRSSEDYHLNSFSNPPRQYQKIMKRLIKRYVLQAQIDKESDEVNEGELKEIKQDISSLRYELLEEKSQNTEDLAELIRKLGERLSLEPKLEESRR

Test [10] has the same target. The test is described as follows: TRPC6 opening by TRPC4 activator hits – cell-based, HEK293, membrane potential dye, duplicate, selectivity assay for TRPC4 activator project, confirmation (AID 434950;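 active means membrane potential signal rise above negative control mean plus 3 SD in both duplicates, also active in the earlier TRPC4 screen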). The settings on record: HEK293 TRPC6, membrane potential fluorescence, at 10 µM; activation: active compounds read high; outcome: activation.
Test [11] shares this target. The test is described as follows: positive modulators of mouse TRPC6 channel – HEK293 cells, membrane potential dye, duplicate, selectivity assay for TRPC4 potentiator project, confirmation (AID 434952;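 active means compound raising the membrane signal above positive-control mean plus 3 SD in both repeats, and a primary screen hit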). The settings on record: HEK293 TRPC6, membrane potential dye fluorescence, at 10 µM, maximal acetylcholine added after compound; active compounds read high.
For test [12], the target named is Short transient receptor potential channel 4 (Mus musculus) (UniProt Q9QUQ5). The test is described as follows: calcium flux activators in TRPC4/5HT1a cells, counter-screen for TRPC4 activator project, cell-based, second counter screen, HEK293 TRPC4/5HT1a, Fluo-4 (AID 434977;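 active means calcium signal rise above buffer-control mean plus 5 SD in both duplicates, and also a hit in the primary screen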). The conditions noted are these: Fluo-4 calcium flux, at 10 µM; active compounds read high.
Test [13] in a line: serotonin-gated TRPC4 signal block – cell-based, second counter screen, HEK293 TRPC4/5HT1a, Fluo-4, counter-screen for TRPC4 inhibitor project, confirmation (AID 434978;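 active means primary screen active whose calcium signal fell more than 3 SD beyond the full-serotonin control mean in both duplicate plates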;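 on outcome: serotonin given first at submaximal then at maximal dose after compound preincubation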). The settings on record: Fluo-4 calcium flux, at 10 µM, serotonin added to trigger calcium flux; active compounds read high. On the technique in general: The purpose of a counterscreen is to sort out artefacts and off-target activity.

Test [14] has as its system TRPC4 (mouse), co-expressed with 5HT1a in HEK293. The test is described as follows: enhancement of serotonin-evoked TRPC4 response – cell-based, second counter screen, HEK293 TRPC4/5HT1a, Fluo-4, counter-screen for TRPC4 potentiator project, confirmation (AID 434979;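 active means signal rise over 3 SD above mean of control wells given weak agonist, in both repeats and first screen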). The conditions noted are these: Fluo-4 calcium flux, at 10 µM, serotonin added at its EC20 dose; active compounds read high.

Test [15] is described as follows: nonspecific calcium rise without TRPC4 – cell-based, HEK293 mu-opioid receptor line, counter-screen for TRPC4 activator project, confirmation (AID 449723;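 active means hit in primary screen, with calcium signal over 5 SD above buffer well mean in both duplicates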;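 further: counter screen cells carry the mu-opioid receptor alone and lack TRPC4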). The conditions noted are these: HEK293 mu-opioid cells, Fluo-4 calcium fluorescence, at 10 µM; active compounds read high.
Test [16] is described as follows: nonspecific potentiation of DAMGO calcium response – cell-based, HEK293 mu-opioid receptor line, counter-screen for TRPC4 allosteric potentiator project, confirmation (AID 449724;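 active means calcium signal rise more than 3 SD above the low-dose agonist control mean, in both duplicate plates and the primary screen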;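 further: HEK293 cells carrying mu-opioid receptor only with no TRPC4 channel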). The settings on record: HEK293 mu-opioid receptor cells, Fluo-4 calcium flux, at 10 µM, compound added before EC20 DAMGO stimulus; active compounds read high.

As for `Cc1ccc(C)c2c(N)c3c(nc12)CCCCC3` (tested in a mixture with another compound), the result in [1], in test [2], in [3], in [4], in test [7] and in test [8] was inactive. The outcome in test [10], in [11], in test [12], in test [14], in test [15] and in test [16] was inactive. Further, the inhibition in test [5] is 97% (active); in test [6], 69% (active); in test [9], 33.5% (active); in test [13], 8.52% (active).
Take `Cc1nc(Cl)nc(N(C)c2ccccc2)c1[N+](=O)[O-]`: the outcome in [1], in [2], in [3], in test [4], in test [7] and in test [8] was inactive. The compound was classed as inactive in test [9], in test [10], in [11], in test [12], in test [14] and in [15]. The outcome in test [16] was inactive. Besides, the figures for the inhibition in test [5], in test [6] and in test [13] were 97% (active), 49% (active) and 43.6% (active), respectively.
As for `Cc1ccc2nc(C)cc(Nc3ccc4c(c3)OCCO4)c2c1`, the result in [1], in test [2], in test [3], in test [4], in test [6] and in test [7] was inactive. Also, the result in [8], in [10], in test [11], in test [12], in test [13] and in [14] was inactive. Besides, the result in test [15] and in test [16] was inactive. The figures for the inhibition in test [5] and in test [9] were 90% (active) and 50% (active), respectively.
Turning to `C=CCN1CCN(C(c2cccc(OC)c2OC)c2nnnn2CCC(C)C)CC1` (centres undefined), the result in test [1], in test [2], in [3], in [4], in [6] and in test [7] was inactive. In addition, the result in [8], in [9], in test [10], in test [11], in [12] and in test [13] was inactive. Besides, the result in test [14], in test [15] and in test [16] was inactive. Besides, the inhibition in [5] is 51% (active).
`CCCCCCCNC(=O)COc1ccc2c(c1)C(=O)CC(C)(C)O2`: the outcome in [1], in test [2], in test [3], in [4], in test [7] and in test [8] was inactive. The call in test [9], in test [10], in test [11], in test [12], in [14] and in test [15] was inactive. Further, in test [16], the result was inactive. In addition, the inhibition in [5] is 81% (active); in [6], 46% (active); in test [13], 24.7% (active).
With `OCC1(Cc2ccc(Cl)cc2)CCN(Cc2ccccc2F)CC1`, the outcome in test [1], in [2], in test [3], in test [4], in [7] and in [8] was inactive. Further, the result in [9], in test [10], in test [11], in test [12], in test [14] and in test [15] was inactive. In addition, the outcome in [16] was inactive. The inhibition in test [5] was 89% (active); in test [6], 38% (active); in [13], 27.9% (active).
In the case of `Clc1ccc(COc2ccccc2CNCc2cccnc2)cc1`, the result in test [1], in test [2], in test [3], in [4], in [6] and in test [7] was inactive. The result in test [8], in test [9], in test [10], in [11], in test [12] and in test [14] was inactive. Moreover, the outcome in test [15] and in test [16] was inactive. The inhibition is 94% (active) in test [5] and 27.8% (active) in [13].
In the case of `Clc1ccccc1CSc1nc2ccncc2[nH]1`, the result in test [1], in test [2], in test [3], in test [4], in test [6] and in [7] was inactive. Also, the outcome in test [8], in [9], in [10], in test [11], in [12] and in [13] was inactive. Further, the outcome in [14], in test [15] and in test [16] was inactive. Besides, the inhibition in test [5] is 99% (active).
On to `O=C(Nc1ccccc1Oc1cccnc1)C1CCCN(Cc2cccc(Cl)c2)C1` (centres undefined), for which the result in test [1], in test [2], in test [3], in test [4], in [6] and in [7] was inactive. Also, the result in [8], in test [9], in [10], in test [11], in test [12] and in test [14] was inactive. Moreover, the result in [15] and in test [16] was inactive. In addition, the inhibition in test [5] was 89% (active); in test [13], 33.5% (active).
As for `Cc1n[nH]c(C)c1CCCCOc1ccccc1`, the result in [1], in [2], in [3], in [4], in test [7] and in test [8] was inactive. Also, the compound was classed as inactive in test [9], in test [10], in test [11], in test [12], in test [14] and in test [15]. For the same compound, the outcome in test [16] was inactive. Also, the inhibition in [5] was 95% (active); in [6] it was 40% (active); in [13], 31.5% (active).
Take `CCOC(=O)c1c(NC(=O)C(C)Sc2nnc(C)c(=O)[nH]2)sc2c1CCCC2` (centres undefined): the outcome in test [1], in test [2], in [3], in test [4], in test [7] and in test [8] was inactive. Also, the outcome in test [9], in [10], in test [11], in test [12], in test [14] and in test [15] was inactive. Further, the outcome in [16] was inactive. In addition, the inhibition was 77% (active) in test [5], 87% (active) in test [6] and 28.1% (active) in [13].
Regarding `Cn1cc(CNCC2CCCO2)c(-c2ccc(Oc3ccccc3)cc2)n1` (centres undefined), the result in [1], in test [2], in test [3], in test [4], in test [6] and in test [7] was inactive. Moreover, the result in test [8], in test [9], in test [10], in test [11], in [12] and in test [14] was inactive. Also, the outcome in test [15] and in test [16] was inactive. Besides, the inhibition in [5] is 92% (active); in test [13], 45.9% (active).
Consider `NS(=O)(=O)c1ccc(Nc2nc(-c3ccc(O)cc3O)cs2)cc1`, for which the result in test [1], in [2], in test [3], in test [4], in [7] and in test [8] was inactive. Moreover, the result in test [9], in test [10], in [11], in test [12], in [13] and in test [14] was inactive. In addition, the outcome in test [15] and in test [16] was inactive. Also, the results for the inhibition in [5] and in test [6] were 98% (active) and 47% (active), respectively.
Turning to `COCCn1c(SCc2cc(C(C)=O)ccc2OC)nc2cc(Cl)ccc2c1=O`, the result in [1], in test [2], in [3], in test [4], in test [6] and in [7] was inactive. Besides, the result in test [8], in test [9], in [10], in [11], in [12] and in test [13] was inactive. Further, the result in test [14], in [15] and in test [16] was inactive. Also, the inhibition in test [5] was 78% (active).
